Assay [1] in a line: antimalarial activity against Dd2 strain (AID 2302;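 active means growth inhibition above 50% at the single 2 µM test dose, taken to imply half-maximal potency below 2 µM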;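 further: 0% = DMSO untreated growth and 100% = chloroquine plus artemisinin killed control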). The note with it: P. falciparum Dd2 in RBCs, LDH growth readout, 72 h; at 2 µM; hits give high values.
Assay [2] is described as follows: HepG2 cytotoxicity, primary screen, cytotoxicity control for P. falciparum antimalarial project, cell-based, ATP luminescence (AID 2303;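 active means inhibition above 50%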;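 further: 0% = DMSO wells and 100% = digitonin-killed cells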). The conditions noted are these: HepG2 viability, 24-48 h, at 10 µM, hits give high values.
Assay [3] has as its target L-lactate dehydrogenase (Plasmodium falciparum (isolate CDC / Honduras)) (UniProt Q27743). The assay can be described thus: PfLDH activity inhibition – cell lysate, 3D7 strain, counter-screen for P. falciparum growth inhibition project (AID 2304).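 Further: 0% = vehicle and 100% = reference inhibitor.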 The note with it: P. falciparum 3D7 crude extract, LDH APAD/NBT absorbance; at 2 µM; hits give high values. On the technique in general: Counterscreens check selectivity or assay interference.

Assay [4] is described as follows: inhibition of 3D7 malaria parasite growth – strain 3D7 (AID 2306).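 Further: 0% = DMSO wells and 100% = chloroquine plus artemisinin control wells.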 The note with it: P. falciparum 3D7 erythrocytic growth, LDH absorbance, 72 h; at 2 µM; hits give high values.
The target of assay [5] is Calcium-dependent protein kinase 1 (Plasmodium falciparum (isolate 3D7)) (UniProt P62344). The assay can be described thus: PfCDPK1 kinase inhibitors, biochemical, TCAMS library (AID 1159585; cut-off not given, nearly all actives have IC50 up to about 0.98 µM;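 further: inhibitors leave more ATP so luminescence rises with inhibition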). The note with it: recombinant PfCDPK1, Kinase-Glo ATP depletion luminescence. For orientation: Kinase-Glo reads ATP consumption through a luciferase reaction.
Calcium-dependent protein kinase 1 (Plasmodium falciparum (isolate 3D7)), sequence (P62344 whole entry, looked up): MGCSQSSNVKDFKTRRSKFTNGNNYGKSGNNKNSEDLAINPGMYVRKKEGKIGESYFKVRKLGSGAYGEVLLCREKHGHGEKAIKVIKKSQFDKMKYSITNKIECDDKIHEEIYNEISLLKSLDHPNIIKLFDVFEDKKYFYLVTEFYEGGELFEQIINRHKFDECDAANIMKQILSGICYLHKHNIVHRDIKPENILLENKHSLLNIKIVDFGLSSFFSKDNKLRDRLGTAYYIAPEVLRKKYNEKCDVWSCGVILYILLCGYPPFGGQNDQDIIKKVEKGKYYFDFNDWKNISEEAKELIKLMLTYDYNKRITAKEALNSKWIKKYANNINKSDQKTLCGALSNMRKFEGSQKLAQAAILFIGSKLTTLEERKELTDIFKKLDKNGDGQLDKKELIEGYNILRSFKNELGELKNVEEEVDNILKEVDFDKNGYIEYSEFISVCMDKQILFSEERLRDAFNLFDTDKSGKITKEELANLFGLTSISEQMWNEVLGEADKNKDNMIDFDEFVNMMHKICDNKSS
Assay [6] has as its target Plasmodium falciparum protein kinase 6 (PK6, PF3D7_1337100) (UniProt Q8IDW1). The assay is described as follows: PfPK6 kinase inhibitors, biochemical, TCAMS library (AID 1159586). The conditions noted are these: recombinant PfPK6, Kinase-Glo ATP depletion luminescence.
For assay [7], the target named is Protein kinase 7 (PK7), Plasmodium falciparum 3D7 (PF3D7_0213400) (UniProt Q7YTF7). The assay can be described thus: inhibition of Plasmodium PK7 catalytic activity – biochemical, TCAMS antimalarial set, Kinase-Glo luminescence (AID 1159587). The note with it: recombinant PfPK7, Kinase-Glo ATP depletion luminescence.
Protein kinase 7 (PK7), Plasmodium falciparum 3D7 (PF3D7_0213400), sequence (Q7YTF7 1-343): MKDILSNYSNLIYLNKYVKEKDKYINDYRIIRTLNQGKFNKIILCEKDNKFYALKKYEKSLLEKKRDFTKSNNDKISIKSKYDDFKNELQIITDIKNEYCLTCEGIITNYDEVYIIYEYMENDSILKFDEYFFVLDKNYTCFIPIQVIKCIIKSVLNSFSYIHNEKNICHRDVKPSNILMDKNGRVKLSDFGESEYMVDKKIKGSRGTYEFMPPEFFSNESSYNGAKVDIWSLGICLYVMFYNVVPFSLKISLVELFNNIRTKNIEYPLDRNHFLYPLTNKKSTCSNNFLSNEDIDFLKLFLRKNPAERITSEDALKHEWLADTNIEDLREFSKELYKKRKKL
Assay [8] deals with Calcium-dependent protein kinase 4 (Plasmodium falciparum (isolate 3D7)) (UniProt Q8IBS5). The assay is described as follows: PfCDPK4 kinase inhibitors, biochemical, TCAMS library (AID 1159588; cut-off not given, nearly all actives have IC50 up to about 0.91 µM). The note with it: recombinant PfCDPK4, Kinase-Glo ATP depletion luminescence.
Calcium-dependent protein kinase 4 (Plasmodium falciparum (isolate 3D7)), sequence (Q8IBS5 whole entry, looked up): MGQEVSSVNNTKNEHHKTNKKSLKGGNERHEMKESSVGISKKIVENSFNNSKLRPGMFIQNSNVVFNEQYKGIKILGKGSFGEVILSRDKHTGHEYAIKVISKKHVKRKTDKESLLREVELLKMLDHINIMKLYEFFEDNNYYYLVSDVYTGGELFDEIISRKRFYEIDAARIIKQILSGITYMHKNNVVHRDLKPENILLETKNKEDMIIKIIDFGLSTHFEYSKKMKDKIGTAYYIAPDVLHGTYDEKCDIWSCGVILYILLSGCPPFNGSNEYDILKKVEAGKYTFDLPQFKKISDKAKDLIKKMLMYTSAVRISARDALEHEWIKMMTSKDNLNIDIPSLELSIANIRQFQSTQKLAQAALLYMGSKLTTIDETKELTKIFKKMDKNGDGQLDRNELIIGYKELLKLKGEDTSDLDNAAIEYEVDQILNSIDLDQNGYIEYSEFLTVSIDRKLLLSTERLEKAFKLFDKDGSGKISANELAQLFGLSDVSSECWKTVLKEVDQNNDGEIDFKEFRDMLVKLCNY

A number with no mark means an inactive call. For some of these results: Measured potencies and affinities stand elsewhere. Active and inactive are the calls of the source. Unless noted, how the calls were made is not given here.

L-lactate dehydrogenase (Plasmodium falciparum (isolate CDC / Honduras)), sequence (Q27743 whole entry, looked up): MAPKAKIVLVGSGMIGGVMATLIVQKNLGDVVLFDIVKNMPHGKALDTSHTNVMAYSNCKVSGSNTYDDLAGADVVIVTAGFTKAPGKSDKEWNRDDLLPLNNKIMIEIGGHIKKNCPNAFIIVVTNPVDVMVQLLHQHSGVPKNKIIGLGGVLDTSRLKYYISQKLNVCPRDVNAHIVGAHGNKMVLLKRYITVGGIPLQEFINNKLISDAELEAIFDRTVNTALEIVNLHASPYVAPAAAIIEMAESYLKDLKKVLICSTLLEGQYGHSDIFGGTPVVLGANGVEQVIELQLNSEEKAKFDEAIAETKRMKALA
Plasmodium falciparum protein kinase 6 (PK6, PF3D7_1337100), sequence (Q8IDW1 1-305): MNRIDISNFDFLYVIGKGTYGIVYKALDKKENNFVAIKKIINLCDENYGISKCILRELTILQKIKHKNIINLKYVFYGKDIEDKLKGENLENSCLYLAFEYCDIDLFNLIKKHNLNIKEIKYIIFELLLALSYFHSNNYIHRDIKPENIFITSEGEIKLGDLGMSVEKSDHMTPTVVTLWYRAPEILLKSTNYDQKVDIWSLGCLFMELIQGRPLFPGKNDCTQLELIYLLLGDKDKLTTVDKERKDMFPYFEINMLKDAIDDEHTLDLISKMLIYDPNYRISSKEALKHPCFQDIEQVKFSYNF

What is called inhibition is the relative decrease from the control value, in per cent. Regarding `Cc1cccc(CNc2nc(C)cc(N[C@@H](Cc3ccccc3)C(=O)NCCOc3ccccc3)n2)c1`, the figures for the growth inhibition in assay [1] and in assay [4] were 54% (active) and 93% (active), respectively. The inhibition was 28% in assay [2] and 1% in assay [3]. Besides, the result in assay [5], in assay [6], in assay [7] and in assay [8] was inactive.
In the case of `CC(C)NCc1cccc(-c2cccc(NC(=O)c3cccc(C#N)c3)c2)c1`, the values for the growth inhibition in assay [1] and in assay [4] were 22% and 99% (active), respectively. Also, the inhibition was 12% in assay [2] and -4% in assay [3]. Besides, the outcome in assay [5], in assay [6], in assay [7] and in assay [8] was inactive.
Regarding `Cc1ccc(CN2CCC(Oc3cccc(NC(=O)c4ccc(C(F)(F)F)cc4)c3)CC2)cc1`, the growth inhibition in assay [1] was 15%; in assay [4] it was 92% (active). The inhibition in assay [2] was 37%; in assay [3], -1%. In addition, the result in assay [5], in assay [6], in assay [7] and in assay [8] was inactive.
Consider `Cc1cccc(C(=O)NC(NC(=S)Nc2cc(Cl)ccc2Cl)C(Cl)(Cl)Cl)c1` (stereo not given), for which the growth inhibition was 61% (active) in assay [1] and 94% (active) in assay [4]. The values for the inhibition in assay [2] and in assay [3] were -8% and 1%, respectively. Besides, the result in assay [5], in assay [6], in assay [7] and in assay [8] was inactive.
Consider `CC(=O)Nc1cc(C(=O)Nc2cccc(-c3csc(-c4nc5ccccc5[nH]4)c3)c2)ccc1C`, for which the growth inhibition in assay [1] was 66% (active); in assay [4], 94% (active). In addition, the inhibition in assay [2] was 31%; in assay [3], 3%. The result in assay [5], in assay [6], in assay [7] and in assay [8] was inactive.
With `COc1ccc(CNc2nc(NCCc3ccccc3)c3cc(OC)c(OC)cc3n2)cc1OC`, the results for the growth inhibition in assay [1] and in assay [4] were 101% (active) and 100% (active), respectively. For the same molecule, the inhibition in assay [2] was 48%; in assay [3], 3%. Besides, the outcome in assay [5], in assay [6], in assay [7] and in assay [8] was inactive.
For the molecule `O=C(NCCCCN1CCC(C(c2ccccc2)c2ccccc2)CC1)c1ccc(NC(=O)c2ccc(Cl)cc2)cc1`, the growth inhibition is 47% in assay [1] and 100% (active) in assay [4]. In addition, the figures for the inhibition in assay [2] and in assay [3] were 12% and -2%, respectively. The result in assay [5], in assay [6], in assay [7] and in assay [8] was inactive.
Consider `CCOC(=O)c1ccc(NC(=O)N[C@@H](Cc2ccc(O)cc2)C(=O)NC2CCN(Cc3ccc4c(c3)OCO4)CC2)cc1`, for which the growth inhibition in assay [1] is 24%; in assay [4], 86% (active). Further, the inhibition in assay [2] was -1%; in assay [3], 3%. In addition, the result in assay [5], in assay [6], in assay [7] and in assay [8] was inactive.
In the case of `Cc1cccc2[nH]c(-c3ccc(-c4ccc(NC(=O)Nc5ccc(Cl)c(Cl)c5)cc4)s3)nc12`, the growth inhibition in assay [1] and in assay [4] was 101% (active) in each case. Besides, the values for the inhibition in assay [2] and in assay [3] were 100% (active) and 0%, respectively. The result in assay [5], in assay [6], in assay [7] and in assay [8] was inactive.
As to `CCOc1cc(C(=O)NC2CC(C)(C)NC(C)(C)C2)ccc1-c1cc2cc(Cl)c(Cl)cc2[nH]1`, the results for the growth inhibition in assay [1] and in assay [4] were 46% and 101% (active), respectively. The inhibition in assay [2] is 37%; in assay [3], -1%. The outcome in assay [5], in assay [6], in assay [7] and in assay [8] was inactive.
On to `O=c1cc(NCCCNCc2scc(I)c2I)[nH]c2ccccc12`, for which the growth inhibition in assay [1] is 73% (active); in assay [4], 100% (active). Also, the figures for the inhibition in assay [2] and in assay [3] were -16% and -1%, respectively. In addition, the outcome in assay [5], in assay [6], in assay [7] and in assay [8] was inactive.
`O=C(Nc1cccc(-c2ccc(-c3nc4ccc(C(F)(F)F)cc4[nH]3)cc2)c1)c1ccoc1`: the growth inhibition in assay [1] is 42%; in assay [4], 98% (active). Also, the inhibition in assay [2] was 76% (active); in assay [3] it was -4%. In addition, the result in assay [5], in assay [6], in assay [7] and in assay [8] was inactive.
On to `COc1ccc(CCNCCCCCNCCCc2ccc(Cl)cc2)cc1OC`, for which the growth inhibition in assay [1] is 2%; in assay [4], 101% (active). In addition, the inhibition in assay [2] is 24%; in assay [3], 2%. For the same molecule, the outcome in assay [5], in assay [6], in assay [7] and in assay [8] was inactive.
For `CCCc1cc(Cc2cnc(N)nc2N)cc(CCC)c1O`, the growth inhibition in assay [1] is 5%; in assay [4], 96% (active). The values for the inhibition in assay [2] and in assay [3] were 64% (active) and 2%, respectively. In addition, the result in assay [5], in assay [6], in assay [7] and in assay [8] was inactive.
For the molecule `CN(C)CCCOc1ccc(CN2CC[C@H](NC(=O)c3ccc(Cl)c(Cl)c3)C2)c2ccccc12`, the growth inhibition in assay [1] was 97% (active); in assay [4] it was 101% (active). Also, the inhibition in assay [2] was 81% (active); in assay [3] it was 0%. Also, the result in assay [5], in assay [6], in assay [7] and in assay [8] was inactive.
Take `Cc1cc(NS(=O)(=O)c2cccc(C(C)N3CCC(N4CCCC4)CC3)c2)ccc1C(C)C` (stereo not given): the growth inhibition in assay [1] was 53% (active); in assay [4], 100% (active). For the same molecule, the inhibition in assay [2] is 30%; in assay [3], -2%. Moreover, the outcome in assay [5], in assay [6], in assay [7] and in assay [8] was inactive.
On to `CCOC(=O)c1ccc(COc2ccc(C)nc2)cc1`, for which the growth inhibition in assay [1] is -7%; in assay [4] it was 100% (active). For the same molecule, the inhibition in assay [2] is 14%; in assay [3] it was -8%. Further, the result in assay [5], in assay [6], in assay [7] and in assay [8] was inactive.
With `c1ccc2c(NCCCCCCCNc3ccnc4ccccc34)ccnc2c1`, the growth inhibition in assay [1] is 94% (active); in assay [4], 101% (active). Moreover, the inhibition was 91% (active) in assay [2] and 1% in assay [3]. In addition, the result in assay [5], in assay [6], in assay [7] and in assay [8] was inactive.
Take `Cc1ccccc1NC(=O)C1CSCN1C(=O)OCc1ccccc1` (stereo not given): the growth inhibition in assay [1] was -1%; in assay [4], 91% (active). For the same molecule, the results for the inhibition in assay [2] and in assay [3] were 8% and -1%, respectively. The result in assay [5], in assay [6], in assay [7] and in assay [8] was inactive.
`COc1ccc(CCNCCCCCCNCCc2ccc(Cl)c3ccccc23)cc1OC`: the growth inhibition in assay [1] is 28%; in assay [4], 100% (active). Also, the inhibition in assay [2] is 100% (active); in assay [3], 6%. Further, the result in assay [5], in assay [6], in assay [7] and in assay [8] was inactive.

The values are drawn from PubChem BioAssay.
